Laboratory results: PubChem BioAssay (EPA / NIEHS)
Where “and” joins values, the source holds several entries; their conditions need not be identical. Equal values may be shown once. Calls of active or inactive are those of the source. How the source made its calls: active means hit-call score of the fitted dose curve at least 0.9, where 1 is the maximum; inactive means score below 0.9.

Read-out: Plasminogen activator inhibitor-1 (PAI1), SERPINE1 (gene 5054)
Test: BSK_hDFCGF_PAI1: BioMAP Diversity Plus: hDFCGF Assay for Plasminogen activator inhibitor-1 (PAI1) Biomarker Activity (AID 2283066)
Details: primary human foreskin fibroblasts; actives raise or lower the signal
Description: BSK_hDFCGF is a cell-based, multiplexed-readout assay that uses foreskin fibroblast, a human skin primary cell, with measurements taken at 24 hours after chemical dosing in a 96-well plate.BSK_hDFCGF_PAI1 is an assay component measured in the BSK_hDFCGF assay. It measures PAI-1 antibody related to regulation of gene expression using ELISA technology.Data from the assay component BSK_hDFCGF_PAI1 was analyzed into 1 assay endpoint. This assay endpoint, BSK_hDFCGF_PAI1, was analyzed with bidirectional fitting relative to DMSO as the negative control and baseline of activity. Using a type of binding reporter, gain or loss-of-signal activity can be used to understand changes in the signaling as they relate to the gene SERPINE1. Furthermore, this assay endpoint can be referred to as a primary readout, because this assay has produced multiple assay endpoints where this one serves a signaling function. To generalize the intended target to other relatable targets, this assay endpoint is annotated to the cytokine intended target family, where the subfamily is plasmogen activator inhibitor.
The levels of cell surface (or secreted, indicated by the prefix "s") biomarker endpoints were measured by ELISA. Overt cytotoxicity to cells in confluent adherent cultures (all systems other than the BT system) was assessed by measuring total protein levels using sulforhodamine B (SRB) staining in parallel cultures at the time of biomarker measurements, indicated as SRB endpoints. For proliferation assays for adherent cell types, individual cell types are cultured at sub-confluence and relative cell numbers quantified by SRB staining at time points optimized for each system (48 h: 3C and CASM3C systems; 72 h: BT and HDF3CGF systems; 96 h: SAg system). SRB was performed by staining cells with 0.1% SRB after fixation with 10% TCA and reading wells at 560 nm.Viability and proliferation of PBMC (T cells) was quantified by Alamar Blue reduction for the SAg and BT systems. For PBMC viability (referred to as PBMC Cytotoxicity within the assay endpoint names), cells were plated (75,000/well in a 96-well plate) and then chemical samples added for 1 h before addition of activators, SEB and TSST-1 (20 ng/mL final concentration each). Cells were incubated for 90 h. Then, Alamar Blue (20 uL/well) (Invitrogen, Cat DAL1100) was added for 6 h, and the plates were read with a fluorescence microplate reader at 546/580 nm (excitation/emission). For PBMC proliferation, cells were plated and activated as above but incubated for only 16 h prior to addition of Alamar Blue. Plates were read after 6 h.

SMILES	outcome	AC50
S=C(NC1CCCCC1)NC1CCCCC1	inactive	–
C/C=C\C/C=C/CCCCCCCCOC(C)=O	–	28.9 µM (active)
CC(C)(c1cc(Br)c(OCCO)c(Br)c1)c1cc(Br)c(OCCO)c(Br)c1	–	16.2 µM (active)
CCOC(=O)c1ccccc1C(=C1C=C(Br)C(=O)C(Br)=C1)c1cc(Br)c(O)c(Br)c1	–	3.56 µM (active) and 3.54 µM (active)
COc1ccc2nc(N)sc2c1	inactive	–
CC(C)C(=O)C(C)C	inactive	–
CCCCNc1ccc(NCCCC)c2c1C(=O)c1ccccc1C2=O	inactive	–
c1ccc2c(c1)ccc1ncccc12	inactive	–
C=C[Si](OC(C)=O)(OC(C)=O)OC(C)=O	inactive	–
COCc1c(C(C)C)nc(C(C)C)c(/C=C/[C@@H](O)C[C@@H](O)CC(=O)O)c1-c1ccc(F)cc1	inactive	–
O=C1CCCN1CCO	inactive	–
CCOc1nc(F)cc2nc(S(=O)(=O)Nc3c(Cl)cccc3C(=O)OC)nn12	inactive	–
CCCCC(CC)COCC1CO1 (stereo unspecified)	inactive	–
O=C(c1ccc(O)cc1)c1ccc(O)cc1O	inactive	–
C=CCOCC(O)CCl (stereo unspecified)	inactive	–
CCO[Si](C)(OCC)OCC	inactive	–
N#[N+]c1ccc2c(S(=O)(=O)[O-])cccc2c1O	inactive	–
CN1C(=O)N(C)C(O)C1O (stereo unspecified)	inactive	–

SMILES	outcome	AC50
CCCCCCCCCCCCCCCC[N+](C)(C)CC	–	1.53 µM (active)
C=CC(=O)OCC(Br)CBr (stereo unspecified)	–	8.55 µM (active)
CCO[Si](CCCN=C=O)(OCC)OCC	inactive	–
CCCCC(CC)COC(=O)c1ccccc1O (stereo unspecified)	–	7.32 µM (active)
C#CC1(O)CC[C@H]2[C@@H]3CCC4=CCCC[C@@H]4[C@H]3CC[C@@]21C (stereo partly specified)	–	36.7 µM (active)
c1ccc2c(c1)ccc1cc3c(ccc4ccccc43)cc12	inactive	–
O=C(Cl)c1cc(C(=O)Cl)cc(C(=O)Cl)c1	–	29.8 µM (active)
CC1OC1C1CCC2(C)OC2C1 (stereo unspecified)	inactive	–
C=CC=CC=CCCCCC	inactive	–
Nc1ccc(N)c(Cl)c1	–	26.4 µM (active) and 31.4 µM (active)
O=C(Nc1ccccc1SSc1ccccc1NC(=O)c1ccccc1)c1ccccc1	inactive	–
CCCCCCCCc1ccc(Nc2ccc(CCCCCCCC)cc2)cc1	inactive	–
c1ccc(-c2ccccn2)nc1	inactive	–
CCCCC/C=C\C/C=C\CCCCCCCC(=O)OC	–	28.9 µM (active)
O=Nc1ccc(O)cc1	inactive	–
CO[Si](OC)(OC)c1ccccc1	inactive	–
C=CCOc1c(Br)cc(Br)cc1Br	–	20 µM (active)
O=c1c2ccccc2oc2ccccc12	inactive	–
